Screening data: PubChem BioAssay, Broad Institute
Mtb BioA inh – BioA (M. tuberculosis) enzyme inhibition; AID 602481; purified M. tuberculosis BioA enzyme, plate reader; 0.096% of 360,000 active; inhibition, % at 9.99 µM; in the data active means inhibition above about 40%; inconclusive means no clear call, values can overlap the other calls
TcdB GH inh – blocks C. difficile toxin B glycohydrolase activity; P18177; TcdB glycohydrolase enzymatic assay, plate reader; 0.24% of 350,000 active; AID 652162; inhibition, % at 9.99 µM; in the data active means inhibition above about 10%
FadD28 FP inh – inhibitors of Mycobacterium tuberculosis FadD28 bisubstrate binding; FadD28 bisubstrate probe binding, fluorescence polarization; inhibition, % at 12.5 µM; 0.22% of 360,000 active; AID 588549; in the data active means inhibition above about 8.5%, passing the limit was not always enough; inconclusive means no clear call, values can overlap the other calls
PrP 5UTR inh – inhibition of PrP 5' UTR reporter expression. inhibition, % (no concentration beside the values). cell-based PrP 5' UTR mRNA reporter, plate reader. AID 488862. 0.35% of 340,000 active; in the data active means inhibition above about 52%
PfHsp40 yeast – compounds rescuing yeast from Plasmodium falciparum HSP40 toxicity; 0.68% of 340,000 active; S. cerevisiae expressing PfHsp40, growth rescue, ATP luminescence; growth rescue, % at 12.5 µM; in the data active means growth rescue above about 28%, passing the limit was not always enough; inconclusive means no clear call, values can overlap the other calls;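 further: yeast W303a lacking pdr1 and pdr3 grown in galactose medium; growth measured after three days at 30 °C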
PrP UTR cherry – prion 5' UTR mRNA inhibition, cherry-pick retest; shares compounds with PrP 5UTR inh; cell-based prion protein 5' UTR reporter, plate reader; inhibition, % at 2.5 µM; 48% of 1,100 active; AID 504592; in the data active means inhibition above about 54%; inconclusive means no clear call, values can overlap the other calls
A number is an active result; – = inactive; ? = inconclusive; · = not tested or not shown. Sampled rows, rich in hits. Any-hit rate of the full collection: about 1.1%.

SMILES | Mtb BioA inh | TcdB GH inh | FadD28 FP inh | PrP 5UTR inh | PfHsp40 yeast | PrP UTR cherry
COC(=O)c1c(N)sc(C(=O)NCCc2ccccc2)c1C | – | – | – | 69.8 | – | 63.6
O=C(Nc1nc2ccccc2[nH]1)c1ccccc1F | – | · | – | 84.6 | – | 85.0
Cc1c(Br)c(=O)oc2c(Br)c(O)c(O)cc12 | · | – | 13.3 | – | – | ·
CC(C)Oc1ccc(C(=O)Nc2nc3ccccc3[nH]2)cc1 | – | – | – | 60.9 | – | 61.7
COc1cccc(/C=N/Nc2ccc([N+](=O)[O-])cn2)c1O | – | – | – | 58.1 | – | –
CCOC(=O)c1cnc(-n2nc(C)cc2C)nc1NC | – | · | – | – | – | ·
CCn1c2ccccc2c2cc(CNCCCN3CCOCC3)ccc21 | – | – | – | – | – | ·
Clc1ccc(SCCCCn2ccnc2)cc1 | · | · | – | – | – | ·
COC(=O)Nc1ccc(S(=O)(=O)N2CCCCC2C(=O)NCc2ccco2)cc1 (centres undefined) | · | · | – | 89.2 | – | –
CCC(=O)Nc1ccc2c(c1)C(=O)N(C)C[C@H](OC)[C@@H](C)CN(Cc1ccncc1)[C@H](C)CO2 | – | · | · | · | · | ·
N=C(N)SCP(=O)(c1ccccc1)c1ccccc1 | · | – | – | 63.6 | – | –
CCCOc1ccc(C(=O)NNC(=S)NC(=O)CC)cc1 | · | · | – | – | 115.3 | ·
Cc1cc(C(=O)COC(=O)c2cc(O)c3ccccc3c2O)c(C)n1CC1CCCO1 (centres undefined) | – | · | – | – | – | ·
CCCCN=C[C@]12CCC(O)CC1(O)CCC1[C@@H]2CC[C@]2(C)[C@H](C3C=CC(=O)O3)CCC12O (some centres undefined) | – | – | – | 82.5 | – | 77.5
[O-][n+]1cccc2c(Br)cc(Br)c(O)c21 | – | – | – | – | 310.1 | ·
Cc1nnc(NN2CCOCC2)[nH]c1=O | – | – | – | 84.4 | – | –
O=C(Nc1nc2cc3c(cc2s1)OCCO3)C1=COCCO1 | – | – | – | 92 | – | 86
CC(C(=O)Nc1ccccc1Br)c1ccc([N+](=O)[O-])cc1 (centres undefined) | – | – | – | – | – | ·
COc1cc(OC)cc(C(=O)N2CCN(Cc3ccccc3Br)CC2)c1 | · | – | – | 85.5 | – | –
Nc1ccc(Cn2ccc3c4c(N)nc(N)nc4ccc32)cc1 | · | – | – | 62 | – | –
COc1ccccc1Sc1nc(-c2ccccn2)ncc1OC | · | – | – | – | – | ·
C[C@@H]1CCCCO[C@H](CN(C)S(=O)(=O)c2ccc(Cl)cc2)[C@@H](C)CN([C@H](C)CO)C(=O)c2cc(NC(=O)Nc3ccc(F)cc3)ccc2O1 | – | – | · | · | · | ·
O=[N+]([O-])c1cccc2nc3ccccc3c(NCCCn3ccnc3[N+](=O)[O-])c12 | · | – | – | 87.1 | – | 95.2
CN(C(=O)c1ccccc1C(=O)OCC(=O)NCc1cccs1)C1CCCCC1 | – | – | – | 54.8 | – | –
Cc1ccc(N2CCCCn3c2nc2c3c(=O)n(CC(=O)O)c(=O)n2C)cc1 | · | · | – | 58.5 | – | –
SMILES | Mtb BioA inh | TcdB GH inh | FadD28 FP inh | PrP 5UTR inh | PfHsp40 yeast | PrP UTR cherry
CN(CC(=O)Nc1cccc(F)c1)CC(=O)N(C)CC(=O)Nc1ccccc1Br | – | – | – | 90.9 | – | –
COc1cc(OC)cc(-c2cc3cc4c(cc3cn2)OCO4)c1 | – | · | – | 62.4 | – | 80.6
COc1ccc(OCCCC(=O)Nc2nc(-c3ccccn3)cs2)cc1 | – | – | – | – | – | ·
CCN(C[C@H]1N[C@@H](CO)[C@@H]1c1ccc(-c2cccc(C#N)c2)cc1)C(=O)COC | – | – | · | · | · | ·
[N-]=[N+]=Nc1ccccc1C[C@]1(C(=O)N2CCCCC2)N=C(c2ccc(OCCCO)cc2)O[C@H]1c1ccccc1 | – | – | · | · | · | ·
Cn1nnc2cc(C(=O)NC3CCCCC3)ccc21 | – | · | – | 75 | – | 83
CCC(=O)N(C)C[C@@H]1Oc2cc(C#Cc3ccccc3)ccc2S(=O)(=O)N([C@H](C)CO)C[C@H]1C | – | – | · | · | · | ·
Cc1ccc(C(=O)CN2C(=O)c3ccccc3S2(=O)=O)cc1 | – | – | – | 65.5 | – | 74.1
COc1ccc(C2CC(=O)Oc3cc4c(cc32)OCO4)cc1 (centres undefined) | – | – | – | 53 | – | –
C[C@H](CO)N1C[C@H](C)[C@H](CN(C)C(=O)Nc2ccccc2)Oc2c(NS(=O)(=O)c3cccs3)cccc2C1=O | – | · | · | · | · | ·
